TMEM16A inh = blocks the mouse calcium-activated chloride channel TMEM16A. Q8BHY3. normalized B-score (activity score, 25-100; higher = stronger inhibition) at 10 µM. HEK293 TMEM16A/YFP iodide influx fluorescence, ionomycin. hit rate 1.2% among 310,000;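 active = ratio plate-corrected score three or more library SD toward inhibition, starting fluorescence score within five deviations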;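 note: score derived from kinetic fluorescence span divided by baseline fluorescence per well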
Target sequence (Q8BHY3 whole entry, looked up): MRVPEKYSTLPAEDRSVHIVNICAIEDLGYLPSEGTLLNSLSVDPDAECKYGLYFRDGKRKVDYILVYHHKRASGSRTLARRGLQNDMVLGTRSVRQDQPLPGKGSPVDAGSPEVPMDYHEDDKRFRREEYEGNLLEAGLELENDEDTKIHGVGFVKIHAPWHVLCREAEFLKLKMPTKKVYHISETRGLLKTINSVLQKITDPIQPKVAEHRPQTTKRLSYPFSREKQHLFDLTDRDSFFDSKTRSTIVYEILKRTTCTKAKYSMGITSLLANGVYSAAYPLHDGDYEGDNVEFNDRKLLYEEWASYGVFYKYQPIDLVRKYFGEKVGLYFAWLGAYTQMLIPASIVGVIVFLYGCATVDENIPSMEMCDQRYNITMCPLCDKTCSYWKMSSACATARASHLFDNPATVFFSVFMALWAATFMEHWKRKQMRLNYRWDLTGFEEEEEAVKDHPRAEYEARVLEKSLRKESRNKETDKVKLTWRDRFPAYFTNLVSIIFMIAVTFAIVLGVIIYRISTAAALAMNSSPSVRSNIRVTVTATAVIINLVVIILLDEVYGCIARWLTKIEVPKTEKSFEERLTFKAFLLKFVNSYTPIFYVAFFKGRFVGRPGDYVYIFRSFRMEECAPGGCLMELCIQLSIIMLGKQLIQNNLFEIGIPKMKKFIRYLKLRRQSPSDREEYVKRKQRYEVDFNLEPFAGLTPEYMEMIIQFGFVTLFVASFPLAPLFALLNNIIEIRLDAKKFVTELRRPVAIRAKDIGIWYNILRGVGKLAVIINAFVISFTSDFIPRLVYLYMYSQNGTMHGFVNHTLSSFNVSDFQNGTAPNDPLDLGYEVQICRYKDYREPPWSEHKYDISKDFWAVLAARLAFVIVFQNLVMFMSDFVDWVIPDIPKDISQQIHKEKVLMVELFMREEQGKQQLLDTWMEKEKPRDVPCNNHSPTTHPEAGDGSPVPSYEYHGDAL
CHT allo act = human CHT allosteric activation | AID 488977 | hit rate 0.49% among 310,000 | CHT-expressing cells, membrane potential dye, choline EC20; hits give high values; LV-AA mutant CHT in HEK293 cells | Q9GZV3 | B-score at 10 µM;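 active = initial fluorescence not abnormally high and integrated response B-score, plate-corrected, over 3 SD above library mean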
Rce1 inhib = inhibitors of yeast Ras-converting enzyme. yeast membranes, quenched prenylated peptide cleavage fluorescence. hit rate 0.27% among 290,000. Q03530. calls only;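 active = fall in fluorescence gain of 50% or more versus controls, with final raw signal at or below 3038400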;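 note: plate controls were neutral control wells for no effect and wells lacking membranes for full effect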
CHT inh = human CHT choline transport inhibition; AID 488975; CHT-expressing cells, membrane potential dye, choline response; hits give low values; B-score at 10 µM; Q9GZV3; hit rate 0.86% among 310,000;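 active = B-score over 3 SD under the library average, and starting fluorescence ratio not unusually high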;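 note: choline stimulus applied at its EC90 after an EC20 pre-addition; B-score computed on integrated fluorescence ratio after choline addition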
Kir21 block = blocks the mouse Kir2.1 inward-rectifier potassium channel; P35561; HEK293-Kir2.1, FluxOR thallium flux fluorescence; hits give low values; B-score at 10 µM; hit rate 0.85% among 310,000;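 active = fluorescence ratio B-score at or below minus 3 SD of library scores, with starting-brightness B-score within 2 SD, cut at about -4.2 in these data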;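 note: channel flux triggered by added potassium and thallium sulfate stimulus; B-score of peak minus minimum fluorescence over baseline after thallium stimulus; more negative B-score means stronger Kir2.1 block with less thallium influx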
TMEM16A act = activators or potentiators of mouse TMEM16A chloride channel; HEK293 TMEM16A/YFP-H148Q/I152L, iodide quench fluorescence; hits give low values; B-score at 10 µM; hit rate 0.3% among 340,000;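 active = fluorescence-ratio B-score plate-corrected deviation score at least 3 library SD below zero, with starting fluorescence score within 5 deviations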;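 note: channel opened by trigger with iodide after compound preincubation; score built on the fluorescence ratio of max minus min over baseline; more negative score means more quench and so TMEM16A activation or potentiation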
Active calls of the source: *; i = inactive; x = not tested or not shown; + = active, no number. In the library only some 3.2% were active in any assay of this set; here they are far more common.

SMILES	TMEM16A inh	CHT allo act	Rce1 inhib	CHT inh	Kir21 block	TMEM16A act
Cn1c(C(=O)Nc2ccc3c(c2)OCO3)cc2c(=O)n(C)c3ccccc3c21	i	i	i	i	-0.29	-6.8*
CCOc1ccc(Br)cc1S(=O)(=O)NCC(c1ccc(OC)cc1)N1CCOCC1 (stereo not drawn)	x	x	x	x	x	i
CCCn1c(SCC(=O)N2CC(=O)Nc3ccccc32)nc2ccccc21	i	i	x	i	-6.9*	i
O=C(Cn1c2ccccc2c(=O)c2ccccc21)Nc1ccccc1F	i	i	+	i	1.1	i
CC(C)c1ccc(OCC(=O)NNC(=S)NC(=O)c2ccco2)c(Br)c1	i	i	i	i	0.25	i
CSc1ccc(CN2CCC(Oc3cccc(C(=O)N4CCCC4)c3)CC2)cc1	i	i	i	i	-4.6*	i
CC(=O)c1c(CSc2ccccc2)oc2ccc(O)c(CN(C)C)c12	i	i	i	i	-6.5*	i
COC(=O)C1=C(C(=O)OC)SC(=C2C(=S)C(C)(C)N(C(=O)C(C)C)c3ccccc32)S1	i	i	x	i	0.58	i
C=CCOC(=O)c1sc(NC(=O)c2ccc(OC)cc2)nc1C	i	i	i	i	-0.38	i
Cc1cccc(N2C(=O)/C(=C\c3ccc(OC(F)F)cc3)c3ccccc3C2=O)c1	i	i	i	i	-4.3*	i
O=C(Cn1c(-c2ccccc2)c[n+]2ccsc12)c1ccccc1	i	i	i	i	-1.1	i
Cn1c(CNC(=O)CNC(=O)c2ccccc2)cc(=O)n(C)c1=O	i	i	i	i	0.52	i
COC(=O)c1cc(S(=O)(=O)NC2CCC(C)CC2)cn1C (stereo not drawn)	i	i	i	i	1.2	i
CCCOc1ccc(-c2nc3c(c(=O)[nH]c(=O)n3Cc3ccccc3)n2CCO)cc1OCC	i	i	+	i	1.2	i
CN(C)CC1CCCCC1OC(=O)/C=C/c1ccccc1 (stereo not drawn)	i	i	i	i	-0.27	i
Cc1ccc(CNCCCSc2nc(C)cc(C)n2)cc1	i	i	i	i	-4.9*	i
CCOC(=O)C1CCCN(C(=O)C(C)(C)Oc2ccc(Cl)cc2)C1 (stereo not drawn)	i	i	x	i	-5*	i
COc1ccccc1C(CCNCc1ccc(N(C)C)cc1)c1ccc(OC(C)C)cc1 (stereo not drawn)	i	8.7*	i	i	-4.4*	i
[O-][n+]1onc2c1CCC(=N/O)/C2=N\Nc1ccccc1	i	i	i	i	1.3	x
CCN1CCCC1Cn1cnc2c([nH]c3cccc(Cl)c32)c1=O (stereo not drawn)	i	i	i	i	-0.94	-10*
NC(N)=N/N=C/c1ccc(OCc2ccccc2Cl)cc1	i	i	i	i	-4	i
COc1ccc(CC(=O)NC(C)c2nnc(SCCOc3ccc(OC)cc3)n2C)cc1 (stereo not drawn)	i	i	x	i	-4.3*	i
COC(=O)c1nc(N)sc1-c1ccc(Cl)c(Cl)c1	i	i	+	i	1.6	i
CCOC(=O)CN1C(=O)S/C(=C/c2cc(C)n(C)c2C)C1=O	i	i	x	i	2.4	i
Cc1ccc(Nc2cc(C)c3c(O)cccc3n2)cc1C	i	i	i	i	-1.8	i
SMILES	TMEM16A inh	CHT allo act	Rce1 inhib	CHT inh	Kir21 block	TMEM16A act
CCCCCC(=C/c1ccccc1)/C=N/Nc1ccc(S(=O)(=O)N2CCOCC2)cc1[N+](=O)[O-]	x	x	x	x	x	i
Cc1ccc(NC(=O)C(C)N2CCN(C)CC2)cc1S(=O)(=O)N1CCOCC1 (stereo not drawn)	x	x	x	x	x	i
N#Cc1ccc(Oc2cccc3cccnc23)c([N+](=O)[O-])c1	i	i	i	i	-0.42	-5.8*
C=CCOc1ccc(C2/C(=C(\O)c3ccc4c(c3)CC(C)O4)C(=O)C(=O)N2CCN2CCOCC2)cc1OCC (stereo not drawn)	i	i	i	i	-0.36	i
Cc1ccc(C)c(N2N=C(C(=O)NCCN3C(=O)S/C(=C\c4cccnc4)C3=O)CCC2=O)c1	i	i	i	i	-0.52	i
CN(C)C(=O)c1ccc(-c2nnc(OCc3nc4ccccc4n3C)c3ccccc23)cc1	x	x	x	x	x	i
CN(C)CC/C=C1/c2ccccc2Sc2ccc(Cl)cc21	i	i	i	i	-4.3*	i
CC1c2[nH]c3ccccc3c2C[C@H]2C(=O)N(CCCN(C)C)CC(=O)N12 (stereo partly drawn)	i	i	i	i	0.33	i
O=C(CCC(=O)Nc1ccccc1Cl)NNC(=O)C1CCCCC1	x	x	x	x	x	i
Cc1c(C)c2c(OCC(=O)NCc3ccncc3)cc3c(c2oc1=O)CCC(C)(C)O3	i	i	+	i	-0.75	i
CC1CCN(CCCOc2ccc(Cl)cc2Br)CC1	i	i	i	i	-4.5*	i
CSc1ccc(C(=O)C2CCCN(C(=O)c3cccnc3SC)C2)cc1 (stereo not drawn)	i	i	+	i	0.36	i
CCC(=O)Nc1cc(-c2nn(CC(=O)N3CCCCC3)c(=O)c3ccccc23)ccc1N1CCOCC1	i	i	+	i	-0.49	i
Cc1ccc(S(=O)(=O)N2CCN(c3ncnc4sccc34)CC2)cc1C	x	x	x	x	x	i
O=C(CCCC1=NS(=O)(=O)c2ccccc2N1)N1CCN(c2ccccc2)CC1	i	i	i	i	0.66	i
Cc1ccccc1C(=O)N1CCN(c2ccc(NC(=O)c3ccc4c(c3)OCCO4)cc2)CC1	25*	i	i	i	-0.44	i
Cc1nn(C)cc1C(C(=O)NC1CCCCC1)N(Cc1ccc(F)cc1)C(=O)c1cnccn1 (stereo not drawn)	i	i	i	i	-0.06	i
CCCc1cc(-c2nc(N)ncc2-c2ccc3c(c2)OCCCO3)c(O)cc1OC	i	i	i	i	1.6	i
O=C(O)CSc1c2ccccc2cc2ccccc12	i	i	i	i	0.48	i
Cc1ccc(C)c(Cn2c3ccccc3c3cnn(CC(=O)NCc4ccccn4)c(=O)c32)c1	i	i	i	i	0.02	-7.2*
CCN(CC)c1ccc(/C=C2\C(=O)N(c3nnc(C)c(=O)[nH]3)N=C2C)cc1	i	i	i	i	-0.09	-5.7*
COC(=O)c1cc(CSC(=N)N)ccc1OCCC(C)C	i	i	i	i	-9.5*	i
